This is an account of results in PubChem BioAssay (NCATS).

Results filed as inconclusive are left out. Activity calls are given as the source filed them. Calls follow the shape of the dose curve; as a rule, active = well fitted inhibition curve with a large enough effect; inconclusive = small, poorly fitted or top-dose-only effect; inactive = flat fitted curve, though single readings scatter.
% is scaled to controls: 0 for no effect and ±100 for the full control effect; potency is read from the fitted curve at half-maximal effect.

The first assay has as its system KB-3-1. Kind of assay: Cytotoxic Profiling of Annotated Libraries Using Quantitative High-Throughput Screening (AID 1296008). Also: nearly all actives have a fitted effect of over 60% in size. The conditions noted are these: Five cell lines viability, CellTiter-Glo ATP luminescence, 48-72 h; max response: hits give low values. An outline of the steps:
(§1)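 Cytotoxicity was measured as CellTiter-Glo ATP luminescence, read after 10 min at room temperature. Compound treatment of the cells lasted 48 or 72 hr at 37 degrees Celsius in a qHTS format.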
For `COc1cc(F)c(F)c(Nc2ccc(I)cc2F)c1NS(=O)(=O)C1(CC(O)CO)CC1` (stereo not drawn), the max response was -14.8% (inactive).

For the compound `Nc1nc(OCc2cc(Br)cs2)c2[nH]cnc2n1`, the compound was called inactive.

Consider `O=C(NCc1ccccc1)c1ccc2c(=O)n(-c3cccc(C(F)(F)F)c3)c(=S)[nH]c2c1`, for which the max response was -9.36% (inactive).

In the case of `O=C(Nc1ccc(C(F)(F)F)cn1)N1CCN(c2ncccc2C(F)(F)F)CC1`, the max response is -14.9% (inactive).

On to `C=C1C(=O)OC2C1CCC1(C)C(O)CC=C(C)C21` (stereo not drawn), for which the max response is 0.514% (inactive).

Consider `CN1CCN(S(=O)(=O)c2ccc(-c3cnc(N)c(C(=O)Nc4cccnc4)n3)cc2)CC1`, for which the max response was 3.5% (inactive).

With `NC(=O)c1nc(Nc2ccccc2)sc1NC(=O)C1CCCCC1`, the outcome was inactive.

`Cc1ccnc(NC(=O)C(C)c2cccc(C(=O)c3ccccc3)c2)c1` (stereo not drawn): the max response was -17.5% (inactive).

For `Cc1nc(C#Cc2ccnc(Cl)c2)c(C)n1-c1ccc(OC(F)(F)F)cc1`, the max response is -15.3% (inactive).

As to `O=C(NCCCCCCCCNC(=O)C(Cl)Cl)C(Cl)Cl`, the max response is -9.66% (inactive).

Turning to `C=C1C(=O)O[C@@H]2C=C(COC(C)=O)CC/C=C(\CO)CC[C@@H]12`, the max response was 7.74% (inactive).

As for `CCC(=O)N1CCOc2c(cc(-c3ccc(OC)c(OC)c3)cc2OC[C@H]2CCCN(C)C2)C1`, the max response was -9.43% (inactive).

On to `Cc1ccc(-c2cn3c4c(sc3n2)CCCC4)cc1`, for which the max response was -4.88% (inactive).

Turning to `C=C1C(=O)OC2C1CCC1(C)C(O)CCC(=C)C21` (stereo not drawn), the max response was 7.7% (inactive).

`C=C1/C(=C/C=C2\CCC[C@]3(C)[C@@H]([C@H](C)CC[C@@H](O)C(C)(C)O)CC[C@@H]23)C[C@@H](O)C[C@@H]1O`: the max response is -22.3% (inactive).

On to `O=C([C@@H]1CCCN(c2ccc3[nH]c(C4(n5cc(Cl)cn5)CC4)nc3n2)C1)N1CCCC1`, for which the max response was -11.1% (inactive).

In the case of `O=S(=O)(Nc1ccccc1N1CCCCC1)c1ccc(Cl)s1`, the max response was -15.2% (inactive).

In the case of `CCCCOc1ccc(S(=O)(=O)n2c(C)nc3ccccc32)cc1`, the max response is -24.1% (inactive).

Take `C=C1C(=O)O[C@@H]2[C@H]1CCC(C)=C(CCC(=O)O)[C@@]2(C)O`: the compound was classed as inactive.

In the case of `C=CCc1ccc(OC(C)Cc2ccc(OC)c(OC)c2)c(OC)c1` (stereo not drawn), the max response is -25.6% (inactive).

`COc1cc(N2CCOCC2)ccc1NC(=O)c1csc(-c2cccnc2)n1`: the max response was 1.64% (inactive).

For the compound `C=CC(=O)N1CCCN(c2cc(NCCC(=O)O)nc(-c3ccccn3)n2)CC1`, the max response is -3.55% (inactive).

In the case of `CC1(C)CC[C@]2(C(=O)O[C@@H]3O[C@H](CO)[C@@H](O)[C@H](O)[C@H]3O)CC[C@]3(C)C(=CCC4[C@@]5(C)CC[C@H](O[C@@H]6O[C@H](C(=O)O)[C@H](O)[C@H](O)[C@H]6O)C(C)(C)C5CC[C@]43C)[C@@H]2C1` (stereo partly drawn), the call was inactive.

Regarding `CC(C)c1ccc(-c2cc(=O)c3ccccc3o2)cc1`, the max response was -3.41% (inactive).

On to `CC1CCC(=O)CC(SCC(O)C(=O)O)CCC(=O)O1` (stereo not drawn), for which the max response was -25.6% (inactive).

As to `CC(=O)OC1CC2(C)C(CCC(C)C23Cc2c(O)cc(CO)c(C=O)c2O3)C(C)(C)C1O` (stereo not drawn), the max response was 1.75% (inactive).

`O=C(Nc1cnc(Cl)nc1)c1ccc(F)c(F)c1`: the max response is 3.36% (inactive).

`COC1CCN(C(=O)c2cc(Cc3n[nH]c(=O)c4ccccc34)ccc2F)CC1`: the max response was -17.5% (inactive).

With `COc1nc2ccc(Br)cc2cc1[C@@H](c1ccccc1)[C@@](O)(CCN(C)C)c1cccc2ccccc12`, the max response is -1.57% (inactive).

As to `Fc1ccc(-c2cncc(CN3CCN(c4cccc5c4OCCO5)CC3)c2)cc1`, the max response was -10.8% (inactive).

`C/C=C(\C)C(=O)O[C@H]1C[C@](C)(O)[C@H]2CC=C(C)[C@H]2[C@@H]2OC(=O)[C@H](C)[C@H]21`: the max response is -0.753% (inactive).

As to `COc1cc2ncnc(Nc3cccc(I)c3)c2cc1OC`, the Potency was 9.2 µM (active).

As to `COc1cc(C(=O)NCC2(N(C)C)CCCC2)cc(OC)c1OCc1ccccc1`, the max response was 3.26% (inactive).

Another assay has as its system NIH3T3. The assay is described as above. The conditions noted are these: Five cell lines viability, CellTiter-Glo ATP luminescence, 48-72 h; max response: hits give low values. In outline:
as §1
Regarding `C=C1[C@@H](OC(C)=O)CC[C@@]2(C)[C@@H](OC(C)=O)[C@H](OC(C)=O)C3=C(C)C[C@H](OC(=O)C(C)CC)[C@@H]([C@@H](OC(C)=O)[C@H]12)C3(C)C` (stereo partly drawn), the Potency is 5.44 µM (active).

Take `S=C(c1ccc(-c2ccc(Cl)c(Cl)c2)o1)N1CCCCC1`: the max response was 2.68% (inactive).

For `CC(CCC1(O)OC2CC3C4CC=C5C[C@@H](O[C@@H]6O[C@H](CO)[C@@H](O[C@@H]7O[C@@H](C)[C@H](O)[C@@H](O)[C@H]7O)[C@H](O)[C@H]6O[C@@H]6O[C@@H](C)[C@H](O)[C@@H](O)[C@H]6O)CC[C@]5(C)C4CC[C@]3(C)[C@@]2(O)[C@@H]1C)CO[C@@H]1O[C@H](CO)[C@@H](O)[C@H](O)[C@H]1O` (stereo partly drawn), the max response was 4.51% (inactive).

As to `Cc1ccc(N2CCN(S(=O)(=O)N3CCCCC3)CC2)c(C)c1`, the max response was 4.82% (inactive).

On to `O=C(Nc1ncc([N+](=O)[O-])s1)c1ccccc1O`, for which the compound was called inactive.

Take `O=C(NCc1cccs1)c1cc2nc(-c3ccco3)cc(C(F)(F)Cl)n2n1`: the max response was -24.5% (inactive).

`COc1ccc(-n2c(SCCCN3C(=O)c4cccc5cccc(c45)C3=O)nnc2-c2ccncc2)cc1`: the max response was -2.58% (inactive).

Regarding `COc1cc(F)c(F)c(Nc2ccc(I)cc2F)c1NS(=O)(=O)C1(CC(O)CO)CC1` (stereo not drawn), the Potency is 5.17 µM (active).

With `Nc1nc(OCc2cc(Br)cs2)c2[nH]cnc2n1`, the max response was 2.13% (inactive).

Turning to `O=C(NCc1ccccc1)c1ccc2c(=O)n(-c3cccc(C(F)(F)F)c3)c(=S)[nH]c2c1`, the max response was -30.9% (inactive).

Consider `O=C(Nc1ccc(C(F)(F)F)cn1)N1CCN(c2ncccc2C(F)(F)F)CC1`, for which the max response was -8.79% (inactive).

Consider `C=C1C(=O)OC2C1CCC1(C)C(O)CC=C(C)C21` (stereo not drawn), for which the compound was classed as inactive.

As for `CN1CCN(S(=O)(=O)c2ccc(-c3cnc(N)c(C(=O)Nc4cccnc4)n3)cc2)CC1`, the Potency is 0.632 µM (active).

For the compound `NC(=O)c1nc(Nc2ccccc2)sc1NC(=O)C1CCCCC1`, the max response is -18.8% (inactive).

Consider `Cc1ccnc(NC(=O)C(C)c2cccc(C(=O)c3ccccc3)c2)c1` (stereo not drawn), for which the max response was -5.36% (inactive).

Take `Cc1nc(C#Cc2ccnc(Cl)c2)c(C)n1-c1ccc(OC(F)(F)F)cc1`: the max response was -27.8% (inactive).

With `O=C(NCCCCCCCCNC(=O)C(Cl)Cl)C(Cl)Cl`, the max response is -14.9% (inactive).

For the compound `C=C1C(=O)O[C@@H]2C=C(COC(C)=O)CC/C=C(\CO)CC[C@@H]12`, the max response is -6.09% (inactive).

For the compound `CCC(=O)N1CCOc2c(cc(-c3ccc(OC)c(OC)c3)cc2OC[C@H]2CCCN(C)C2)C1`, the result was inactive.

Regarding `Cc1ccc(-c2cn3c4c(sc3n2)CCCC4)cc1`, the max response was -12.5% (inactive).

As to `C=C1C(=O)OC2C1CCC1(C)C(O)CCC(=C)C21` (stereo not drawn), the max response was -19.9% (inactive).

As to `C=C1/C(=C/C=C2\CCC[C@]3(C)[C@@H]([C@H](C)CC[C@@H](O)C(C)(C)O)CC[C@@H]23)C[C@@H](O)C[C@@H]1O`, the Potency is 0.0146 µM (active).

Regarding `O=C([C@@H]1CCCN(c2ccc3[nH]c(C4(n5cc(Cl)cn5)CC4)nc3n2)C1)N1CCCC1`, the max response was -6.68% (inactive).

As for `O=S(=O)(Nc1ccccc1N1CCCCC1)c1ccc(Cl)s1`, the max response is -6.22% (inactive).

With `CCCCOc1ccc(S(=O)(=O)n2c(C)nc3ccccc32)cc1`, the max response is -1.64% (inactive).

Take `C=C1C(=O)O[C@@H]2[C@H]1CCC(C)=C(CCC(=O)O)[C@@]2(C)O`: the max response is -62.1% (inactive).

With `C=CCc1ccc(OC(C)Cc2ccc(OC)c(OC)c2)c(OC)c1` (stereo not drawn), the max response was -6.99% (inactive).

With `COc1cc(N2CCOCC2)ccc1NC(=O)c1csc(-c2cccnc2)n1`, the Potency is 10.3 µM (active).

Consider `C=CC(=O)N1CCCN(c2cc(NCCC(=O)O)nc(-c3ccccn3)n2)CC1`, for which the max response was -29.3% (inactive).

Take `CC1(C)CC[C@]2(C(=O)O[C@@H]3O[C@H](CO)[C@@H](O)[C@H](O)[C@H]3O)CC[C@]3(C)C(=CCC4[C@@]5(C)CC[C@H](O[C@@H]6O[C@H](C(=O)O)[C@H](O)[C@H](O)[C@H]6O)C(C)(C)C5CC[C@]43C)[C@@H]2C1` (stereo partly drawn): the max response is -2.05% (inactive).

Regarding `CC(C)c1ccc(-c2cc(=O)c3ccccc3o2)cc1`, the max response was -24.9% (inactive).

`CC1CCC(=O)CC(SCC(O)C(=O)O)CCC(=O)O1` (stereo not drawn): the max response is -15.1% (inactive).

In the case of `CC(=O)OC1CC2(C)C(CCC(C)C23Cc2c(O)cc(CO)c(C=O)c2O3)C(C)(C)C1O` (stereo not drawn), the max response is 1.46% (inactive).

As for `O=C(Nc1cnc(Cl)nc1)c1ccc(F)c(F)c1`, the max response is 1.41% (inactive).

As to `COC1CCN(C(=O)c2cc(Cc3n[nH]c(=O)c4ccccc34)ccc2F)CC1`, the max response was -21.2% (inactive).

Take `COc1nc2ccc(Br)cc2cc1[C@@H](c1ccccc1)[C@@](O)(CCN(C)C)c1cccc2ccccc12`: the Potency is 18.4 µM (active).

Take `Fc1ccc(-c2cncc(CN3CCN(c4cccc5c4OCCO5)CC3)c2)cc1`: the max response is -12.4% (inactive).

Take `C/C=C(\C)C(=O)O[C@H]1C[C@](C)(O)[C@H]2CC=C(C)[C@H]2[C@@H]2OC(=O)[C@H](C)[C@H]21`: the max response was 0.0048% (inactive).

Take `COc1cc2ncnc(Nc3cccc(I)c3)c2cc1OC`: the outcome was inactive.

As to `COc1cc(C(=O)NCC2(N(C)C)CCCC2)cc(OC)c1OCc1ccccc1`, the max response is -9.79% (inactive).
